Measurements reported in PubChem BioAssay (NCATS).
“And” between values parts separate entries of the source, which are not always exact repeats. Equal values may be shown once. Records with an inconclusive call do not appear. Where a structure was tested more than once in an assay, its records may differ in their call. The source made the active and inactive calls. Unless noted, calls follow the shape of the dose curve; as a rule, active = well fitted curve in the direction sought with a large enough effect; inconclusive = small, poorly fitted or top-dose-only effect, or another doubt; inactive = no such curve, though single readings can be large; an effect the other way counts as inactive or inconclusive.

Assays:
[1] = test system: OV90; experiment: Primary qHTS to identify gynecologic anti-cancer compounds using libraries of approved drugs and bioactive compounds (AID 1345084); settings: Gynecologic cancer cell panel viability, ATPlite luminescence, 48 h; series mostly up to 57.5 µM; also: % is scaled to controls: 0 for no effect and ±100 for the full control effect; nearly all actives have a fitted effect of over 55% in size
Method in brief: (§1)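 Cells, 1,000 per well, were allowed to settle for 16 h at 37 C before compound addition. Five concentrations were tested for 48 h, and viability was read by ATPlite luminescence after 15 min at room temperature.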

[2] = test system: PA-1; experiment: as above; settings: Gynecologic cancer cell panel viability, ATPlite luminescence, 48 h; series mostly up to 57.5 µM
Method in brief: as §1

[3] = test system: SKOV3; experiment: as above; settings: Gynecologic cancer cell panel viability, ATPlite luminescence, 48 h; series mostly up to 57.5 µM
Method in brief: as §1

[4] = test system: Tov-21-G; experiment: as above; settings: Gynecologic cancer cell panel viability, ATPlite luminescence, 48 h; series mostly up to 57.5 µM
Method in brief: as §1

[5] = test system: Tov112D; experiment: as above; settings: Gynecologic cancer cell panel viability, ATPlite luminescence, 48 h; series mostly up to 57.5 µM
Method in brief: as §1

[6] = Drug repurposing screens with cells derived from glioblastoma tumor samples (AID 1345199); settings: GBM patient neurospheres viability, ATP luminescence, 48 h; also: nearly all actives have a fitted effect of over 40% in size; also: potency is read from the fitted curve at half-maximal effect; as to activity, negative = cell killing: % is scaled to controls: 0 for no effect and ±100 for the full control effect
Method in brief: (§2)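 Four patient lines of CD133+ GBM neurospheres were screened at several concentrations; hits were retested in those lines plus three slower-growing GBM lines, using 48-hour treatment and ATP-based viability.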

[7] = test system: astro; experiment: as above; settings: viability, ATP luminescence, 48 h; series mostly up to 45.9 µM
Method in brief: as §2

[8] = biological target: Nuclear receptor subfamily 1 group I member 2 (Rattus norvegicus) (UniProt Q9R1A7); experiment: qHTS assay for small molecule activators of the rat pregnane X receptor (rPXR) signaling pathway (AID 651751; call rule not given here; also: 0% is about no effect); settings: rPXR reporter cells, luciferase (One-Glo), 24 h
[9] = at 45.9 µM (top of the series), tumour line B
[10] = at 45.9 µM (top of the series), tumour line D
[11] = at 46.1 µM (top of the series), tumour line C
[12] = at 46 µM (top of the series), tumour line A

Sequence of Nuclear receptor subfamily 1 group I member 2 (Rattus norvegicus) (Q9R1A7 whole entry, looked up): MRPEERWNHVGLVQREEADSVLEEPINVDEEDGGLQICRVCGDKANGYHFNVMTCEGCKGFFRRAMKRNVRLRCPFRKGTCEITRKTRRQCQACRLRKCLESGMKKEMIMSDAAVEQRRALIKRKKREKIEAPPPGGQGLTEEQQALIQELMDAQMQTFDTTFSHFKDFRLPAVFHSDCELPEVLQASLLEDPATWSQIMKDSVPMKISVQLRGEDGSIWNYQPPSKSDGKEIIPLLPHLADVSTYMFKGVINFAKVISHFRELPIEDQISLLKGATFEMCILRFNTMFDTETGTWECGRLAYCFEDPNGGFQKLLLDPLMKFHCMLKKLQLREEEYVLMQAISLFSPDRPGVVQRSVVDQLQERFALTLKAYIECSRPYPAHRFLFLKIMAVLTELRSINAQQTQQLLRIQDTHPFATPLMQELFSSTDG

O=C(OCC1(COC(=O)c2cccnc2)CCCC(COC(=O)c2cccnc2)(COC(=O)c2cccnc2)C1O)c1cccnc1
inactive: Potency [1] | Potency [2] | Potency [3] | Potency [4] | Potency [5] | activity, negative = cell killing [6, 9] -11.6% | activity, negative = cell killing [6, 10] -18.7% | activity, negative = cell killing [6, 11] 2.18% | Potency [7]

O=C(c1ccccc1)c1ccccc1
inactive: Potency [1] | Potency [2] | Potency [3] | Potency [4] | Potency [5] | activity, negative = cell killing [6, 9] 2.19% | activity, negative = cell killing [6, 10] 8.55% | activity, negative = cell killing [6, 12] -8.04% | activity, negative = cell killing [6, 11] -0.361% | Potency [7] | max response [8] -0.979% and 2.4%

O=C1[C@@H]2[C@H]3CC[C@H](C3)[C@@H]2C(=O)N1CCCCN1CCN(c2ncccn2)CC1
active: Potency ([6]; tumour line A) 12.6 µM
inactive: Potency [1] | Potency [2] | Potency [3] | Potency [4] | Potency [5] | activity, negative = cell killing [6, 9] -7.9% | activity, negative = cell killing [6, 11] -10.5% | Potency [7]

Nc1c[n+](N2CCOCC2)no1
inactive: Potency [1] | Potency [2] | Potency [3] | Potency [4] | Potency [5] | activity, negative = cell killing [6, 9] 3.67% | activity, negative = cell killing [6, 10] -1.79% | activity, negative = cell killing [6, 12] -15.9% | activity, negative = cell killing [6, 11] -4.45% | Potency [7]

O=C(O)CCC(=O)OC[C@@H](NC(=O)C(Cl)Cl)[C@H](O)c1ccc([N+](=O)[O-])cc1
inactive: Potency [1] | Potency [2] | Potency [3] | Potency [4] | Potency [5] | activity, negative = cell killing [6, 9] -13.2% | activity, negative = cell killing [6, 10] -13.5% | activity, negative = cell killing [6, 11] -13.1% | Potency [7]

CCN1CCN(C(=O)N[C@@H](C(=O)N[C@@H]2C(=O)N3[C@@H]2SC(C)(C)[C@H]3C(=O)O)c2ccccc2)C(=O)C1=O
inactive: Potency [1] | Potency [2] | Potency [3] | Potency [4] | Potency [5] | activity, negative = cell killing [6, 9] -6.11% | activity, negative = cell killing [6, 10] -1.23% | activity, negative = cell killing [6, 12] -24% | activity, negative = cell killing [6, 11] 3.83% | Potency [7]

O=C(O)c1ccccc1S
inactive: Potency [1] | Potency [2] | Potency [3] | Potency [4] | Potency [5] | activity, negative = cell killing [6, 9] 0.0031% | activity, negative = cell killing [6, 10] 6.57% | activity, negative = cell killing [6, 11] 1.53% | Potency [7]

CCOC(=O)Cn1cccc1-c1nc(-c2ccc(OC)cc2)c(-c2ccc(OC)cc2)s1
inactive: Potency [1] | Potency [2] | Potency [3] | Potency [4] | Potency [5] | activity, negative = cell killing [6, 9] -12.2% | activity, negative = cell killing [6, 10] -21.7% | activity, negative = cell killing [6, 11] -5.22% | Potency [7]
active: Potency ([6]; tumour line A) 6.31 µM

CO/N=C(/C(=O)N[C@@H]1C(=O)N2C(C(=O)[O-])=C(C[n+]3ccn4ncccc43)CS[C@H]12)c1nsc(N)n1
inactive: Potency [1] | Potency [2] | Potency [3] | Potency [4] | Potency [5] | activity, negative = cell killing [6, 9] -6.03% and -3.53% | activity, negative = cell killing [6, 10] -11.1% and -14% | Potency [7]
active: Potency ([6]; tumour line A) 8.91 µM

CC(COc1ccccc1)NN (centres undefined)
inactive: Potency [1] | Potency [2] | Potency [3] | Potency [4] | Potency [5] | activity, negative = cell killing [6, 9] -5.24% | activity, negative = cell killing [6, 10] 14.4% | activity, negative = cell killing [6, 12] -26.7% | activity, negative = cell killing [6, 11] 4.61% | Potency [7]

COc1cc(NS(=O)(=O)c2ccc(N)cc2)nc(C)n1
inactive: Potency [1] | Potency [2] | Potency [3] | Potency [4] | Potency [5] | activity, negative = cell killing [6, 9] -1.01% | activity, negative = cell killing [6, 10] -8.58% | activity, negative = cell killing [6, 12] -28.7% | activity, negative = cell killing [6, 11] 5.24% | Potency [7]

COc1cc(C(=O)NC2CCCNC2)cc(OC)c1OC (centres undefined)
inactive: Potency [1] | Potency [2] | Potency [3] | Potency [4] | Potency [5] | activity, negative = cell killing [6, 9] -2.35% | activity, negative = cell killing [6, 10] -10.6% | activity, negative = cell killing [6, 11] 15.7% | Potency [7]

O=C(CCCCC(=O)Nc1c(I)cc(I)c(C(=O)O)c1I)Nc1c(I)cc(I)c(C(=O)O)c1I
inactive: Potency [1] | Potency [2] | Potency [3] | Potency [4] | Potency [5] | activity, negative = cell killing [6, 9] 0.519% | activity, negative = cell killing [6, 10] -19.2% | activity, negative = cell killing [6, 12] -28.1% | activity, negative = cell killing [6, 11] 4.23% | Potency [7]

CN(C(=O)C(Cl)Cl)c1ccc(OC(=O)c2ccco2)cc1
inactive: Potency [1] | Potency [2] | Potency [3] | Potency [4] | Potency [5] | activity, negative = cell killing [6, 9] -5.88% | activity, negative = cell killing [6, 10] -16.9% | activity, negative = cell killing [6, 11] -29.6% | Potency [7]
active: Potency ([6]; tumour line A) 35.5 µM

Cc1cccc(C)c1NC(=O)c1cc(S(N)(=O)=O)c(Cl)cc1O
active: Potency ([6]; tumour line A) 35.5 µM
inactive: Potency [1] | Potency [2] | Potency [3] | Potency [4] | Potency [5] | activity, negative = cell killing [6, 9] -11.2% | activity, negative = cell killing [6, 10] -8.64% | activity, negative = cell killing [6, 11] -16.5% | Potency [7]

OCc1cccnc1
inactive: Potency [1] | Potency [2] | Potency [3] | Potency [4] | Potency [5] | activity, negative = cell killing [6, 9] -6.38% | activity, negative = cell killing [6, 10] -1.28% | activity, negative = cell killing [6, 12] -22% | activity, negative = cell killing [6, 11] -5.89% | Potency [7]

CCOC(=O)c1ccc(OCCN2C[C@H](O)[C@@H](O)[C@H](O)[C@H]2CO)cc1
inactive: Potency [1] | Potency [2] | Potency [3] | Potency [4] | Potency [5] | activity, negative = cell killing [6, 9] 0.0726% | activity, negative = cell killing [6, 10] -4.04% | activity, negative = cell killing [6, 11] 1.63% | Potency [7]

O=C(O)Cc1ccc(OCCNC[C@H](O)c2ccccc2)cc1
inactive: Potency [1] | Potency [2] | Potency [3] | Potency [4] | Potency [5] | activity, negative = cell killing [6, 9] -8.45% | activity, negative = cell killing [6, 10] 5.34% | activity, negative = cell killing [6, 12] -29.2% | activity, negative = cell killing [6, 11] 9.13% | Potency [7]

CCCC(=O)O[C@]1(C(=O)COC(=O)CC)CC[C@H]2[C@@H]3CCC4=CC(=O)CC[C@]4(C)[C@H]3[C@@H](O)C[C@@]21C
inactive: Potency [1] | Potency [2] | Potency [3] | Potency [4] | Potency [5] | activity, negative = cell killing [6, 9] -1.31% | activity, negative = cell killing [6, 10] -7.61% | activity, negative = cell killing [6, 12] -4.97% | activity, negative = cell killing [6, 11] 15.1% | Potency [7]
